FAS-TE inh – inhibitors of human fatty acid synthase thioesterase domain | P49327 | AID 602261 | recombinant FAS-TE, OMFH fluorogenic substrate, fluorescence endpoint | inhibition, % at 15 µM | 360,000 tested, 0.67% active;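 active means compounds whose normalised, plate-corrected inhibition of enzyme fluorescence in the single-dose primary screen is 50% or more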
Target sequence (P49327 whole entry, looked up, the tested form may be a part): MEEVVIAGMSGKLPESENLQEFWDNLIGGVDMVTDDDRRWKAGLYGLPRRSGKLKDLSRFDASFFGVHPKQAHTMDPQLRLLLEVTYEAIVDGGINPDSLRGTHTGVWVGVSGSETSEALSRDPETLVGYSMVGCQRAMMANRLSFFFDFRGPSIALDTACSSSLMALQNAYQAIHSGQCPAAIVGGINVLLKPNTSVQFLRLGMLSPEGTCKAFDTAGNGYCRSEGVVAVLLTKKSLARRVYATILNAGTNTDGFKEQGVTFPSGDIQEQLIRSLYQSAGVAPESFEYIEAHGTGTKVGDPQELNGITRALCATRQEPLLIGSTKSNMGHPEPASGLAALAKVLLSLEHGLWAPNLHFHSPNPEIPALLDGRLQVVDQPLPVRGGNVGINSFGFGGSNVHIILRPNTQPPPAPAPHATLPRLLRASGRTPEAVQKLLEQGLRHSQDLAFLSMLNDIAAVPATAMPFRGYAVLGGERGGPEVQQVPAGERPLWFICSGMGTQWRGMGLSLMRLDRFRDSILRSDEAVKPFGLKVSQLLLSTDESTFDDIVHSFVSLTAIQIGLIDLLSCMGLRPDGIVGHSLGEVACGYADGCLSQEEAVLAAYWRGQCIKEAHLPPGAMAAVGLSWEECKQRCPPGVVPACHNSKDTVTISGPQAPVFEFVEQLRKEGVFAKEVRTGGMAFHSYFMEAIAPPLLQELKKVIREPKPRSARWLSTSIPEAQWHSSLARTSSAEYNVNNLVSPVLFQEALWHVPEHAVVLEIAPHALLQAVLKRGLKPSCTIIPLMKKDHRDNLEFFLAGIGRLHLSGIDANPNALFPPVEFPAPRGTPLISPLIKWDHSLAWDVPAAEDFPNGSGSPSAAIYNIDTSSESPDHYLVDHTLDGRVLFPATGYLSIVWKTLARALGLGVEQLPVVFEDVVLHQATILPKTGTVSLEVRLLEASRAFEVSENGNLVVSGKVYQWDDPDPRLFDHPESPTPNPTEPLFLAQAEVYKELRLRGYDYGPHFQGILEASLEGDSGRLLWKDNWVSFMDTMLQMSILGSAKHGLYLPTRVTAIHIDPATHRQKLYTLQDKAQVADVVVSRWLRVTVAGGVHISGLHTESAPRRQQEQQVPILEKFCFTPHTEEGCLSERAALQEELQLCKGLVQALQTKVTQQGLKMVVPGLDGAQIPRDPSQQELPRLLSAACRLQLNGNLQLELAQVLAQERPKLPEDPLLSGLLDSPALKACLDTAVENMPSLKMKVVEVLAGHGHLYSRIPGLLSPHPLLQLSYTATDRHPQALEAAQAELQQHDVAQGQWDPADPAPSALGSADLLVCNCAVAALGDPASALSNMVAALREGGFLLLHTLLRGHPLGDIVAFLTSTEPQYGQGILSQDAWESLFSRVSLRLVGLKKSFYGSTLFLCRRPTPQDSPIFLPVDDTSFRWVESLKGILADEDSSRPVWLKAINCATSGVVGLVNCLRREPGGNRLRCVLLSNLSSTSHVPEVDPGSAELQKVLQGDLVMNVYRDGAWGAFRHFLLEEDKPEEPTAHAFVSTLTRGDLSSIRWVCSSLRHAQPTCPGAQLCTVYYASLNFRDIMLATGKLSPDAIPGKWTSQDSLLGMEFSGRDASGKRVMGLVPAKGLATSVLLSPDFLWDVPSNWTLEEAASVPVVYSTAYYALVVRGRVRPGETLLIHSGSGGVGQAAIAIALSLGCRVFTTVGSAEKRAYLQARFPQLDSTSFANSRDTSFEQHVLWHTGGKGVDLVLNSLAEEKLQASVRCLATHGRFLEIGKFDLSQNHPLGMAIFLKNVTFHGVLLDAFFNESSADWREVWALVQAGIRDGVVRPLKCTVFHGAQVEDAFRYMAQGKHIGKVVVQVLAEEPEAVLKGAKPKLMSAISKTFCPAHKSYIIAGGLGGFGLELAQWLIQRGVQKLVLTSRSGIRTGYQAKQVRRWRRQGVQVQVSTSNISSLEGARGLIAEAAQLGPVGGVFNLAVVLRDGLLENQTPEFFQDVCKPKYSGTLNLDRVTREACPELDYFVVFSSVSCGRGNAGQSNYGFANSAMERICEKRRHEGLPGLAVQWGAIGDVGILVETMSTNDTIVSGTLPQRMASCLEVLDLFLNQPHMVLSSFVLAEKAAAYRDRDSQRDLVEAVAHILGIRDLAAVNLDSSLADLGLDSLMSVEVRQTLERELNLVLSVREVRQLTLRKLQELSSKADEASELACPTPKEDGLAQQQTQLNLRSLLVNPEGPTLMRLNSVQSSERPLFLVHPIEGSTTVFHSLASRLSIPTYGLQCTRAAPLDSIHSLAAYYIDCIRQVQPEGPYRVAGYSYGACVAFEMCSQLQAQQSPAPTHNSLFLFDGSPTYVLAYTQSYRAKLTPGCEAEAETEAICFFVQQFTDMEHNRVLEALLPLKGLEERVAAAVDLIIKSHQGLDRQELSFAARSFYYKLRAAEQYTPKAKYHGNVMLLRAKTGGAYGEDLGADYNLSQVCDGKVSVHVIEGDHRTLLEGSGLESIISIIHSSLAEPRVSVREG
Myeloid diff 2 – myeloid differentiation induction. ER-HoxA9 myeloid progenitors, lysozyme-GFP differentiation, flow cytometry. calls only at 10 µM. 360,000 tested, 1% active;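 active means normalized GFP-positive differentiation at or above the plate's own cutoff, the solvent-only control mean plus 3 SD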;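 further: cells exposed to compound for four days before flow analysis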
rCAG RNA binder – r(CAG) repeat RNA binding; TO-PRO-1 dye displacement fluorescence; AID 651821; 370,000 tested, 1.3% active; inhibition, % at 3 µM;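 active means inhibition above the plate cutoff, the mean of all test compounds on that plate plus 3 SD, cut at about 35% in these data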;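 further: higher means more dye released from RNA so lower well fluorescence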
NR3A LBD binder – modulators (binders) of human NR3A ligand-binding domain | NR3A LBD differential scanning fluorimetry, Tm shift; 0% = protein alone, 100% = glycine-bound protein | Tm shift relative to glycine control, % at 25 µM | 340,000 tested, 2.5% active;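 active means melting temperature shift of at least 10% of the positive control shift, at one fixed dose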
MPTP inh – permeability transition pore inhibition; isolated mouse mitochondria, Ca2+ swelling absorbance, 30 min; inhibition, % at 10 µM; 360,000 tested, 1.4% active;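 active means inhibition of 50% or more, scaled per plate between neutral and stimulator controls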
Of the large screens only hits and unclear results are named; the others gave an inactive call. The list is not random: actives were taken first. Their share in the collection is about 5.7%.

CCCN(CCC)CCN1CCN(C(=O)[C@H](CCc2ccccc2)NC(=O)[C@H]2O[C@@H](n3cnc4c(N)ncnc43)[C@H](O)[C@@H]2O)CC1	none (no result: FAS-TE inh, Myeloid diff 2, NR3A LBD binder, MPTP inh)
CC(=O)Nc1ccc(S(=O)(=O)N(C)C2CCN(C)CC2)cc1	none
O=C(NC(=S)Nc1ccc(O)cc1)c1ccccc1Cl	NR3A LBD binder 16.2
COc1cc(-c2nnc(SCC(=O)c3ccc(C)cc3)o2)cc(OC)c1OC	NR3A LBD binder 11
COCc1nnc(NC(=O)c2ccc(S(=O)(=O)N3CCCc4ccccc43)cc2)o1	none
CN(/N=C/c1cc(Cl)cc(Cl)c1O)c1c(Cl)cccc1[N+](=O)[O-]	none
Cc1ccc(C2(C)NC(=O)N(CC(=O)Nc3ccc(Cl)c(S(=O)(=O)N4CCCCC4)c3)C2=O)cc1 (stereo not given)	none
COc1c(-c2ccc(O)c(O)c2)oc2cc(O)cc(O)c2c1=O	NR3A LBD binder 16.1
CC(=O)n1cc(/C=N/NC(=O)c2ccc(Cl)cc2)c2ccccc21	NR3A LBD binder 15.3
S=C(NCCc1cccc(Cl)c1)NC1CCCCC1	NR3A LBD binder 11.5
Cc1ccc(C(=O)Nc2cc([N+](=O)[O-])ccc2F)s1	NR3A LBD binder 12
CCN(CC)CCC(c1cc(OC)c(OC)c(OC)c1)c1c(OC)cc(OC)c2ccc(=O)oc12 (stereo not given)	NR3A LBD binder 13
CCOC(=O)CCCNC(=O)OC1CC2CC1[C@H]1CCCCN1[C@H]2C (stereo not given in full)	none (no result: FAS-TE inh, Myeloid diff 2, NR3A LBD binder, MPTP inh)
CN(C(=O)COC(=O)c1ccc2c(c1)OCCO2)C1CCCCC1	none
COc1cc2oc(=O)cc(-c3cccc(-c4ccc(C(F)(F)F)cc4)c3)c2c(OC)c1OC	NR3A LBD binder 16.8
Cc1cccc2sc(NC(=O)CNS(=O)(=O)c3ccc(Br)s3)nc12	NR3A LBD binder 11
O=C(NCc1ccccc1)c1ccc2nccnc2c1	none
Nc1cc(S(=O)(=O)Nc2ccccc2Cl)ccc1N1CCCC1	none
CCOC(=O)c1ccc2nc(NC(=O)c3cccs3)sc2c1	NR3A LBD binder 42
OC[C@@H]1[C@@H](c2ccc(Cl)cc2)C(c2ccccc2)=NN1c1ccccc1	NR3A LBD binder 24
CS(=O)(=O)c1ccc2sc(NC(=O)c3cc4ccccc4o3)nc2c1	NR3A LBD binder 11.3
O=C(N/N=C/c1ccc(Cl)cc1)c1cc(-c2cccnc2)nc2ccccc12	none
C[C@@]12C(=O)N(Cc3ccccc3)CC(=O)N1[C@H]1c3ccccc3OC[C@@H]1[C@@H]2c1ccccc1	none
CCOC(=O)[C@]12CCCCC/C=C\1N(Cc1ccc(OC)cc1)C(=O)[C@H]2CC(=O)NCC12CC3CC(CC(C3)C1)C2	none (no result: FAS-TE inh, Myeloid diff 2, NR3A LBD binder, MPTP inh)
CC(=O)C1=C(C)NC(SCC(=O)c2ccc(Cl)cc2)=C(C#N)C1c1ccco1 (stereo not given)	Myeloid diff 2 active
COc1ccc(-c2cc(=O)c3cc(OC)ccc3[nH]2)cc1	Myeloid diff 2 active (no result: rCAG RNA binder)
Cc1noc(C)c1S(=O)(=O)N1CCCc2nc(-c3ccc(F)cc3)ccc21	none (no result: FAS-TE inh, Myeloid diff 2, NR3A LBD binder, MPTP inh)
N/C(=N\OC(=O)CCC1CCCC1)c1ccc([N+](=O)[O-])cc1	none
O=C(N/N=C/c1cn(Cc2ccccc2)c2ccccc12)c1ccncc1	none
CCC(C)NS(=O)(=O)c1ccc(NC(=O)C(Sc2ccccc2)c2ccccc2)cc1 (stereo not given)	NR3A LBD binder 13
N=c1c(S(=O)(=O)c2ccccc2)cc2c(=O)n3ccccc3nc2n1C1CCCCC1	none
COc1ccc(-c2cc(C(=O)Nc3ccc(OC)c(OC)c3)[nH]n2)c(C)c1	none (no result: NR3A LBD binder)
CCOc1cc(CNc2cccc3[nH]c(C)nc23)ccc1OC	none
CCOC(=O)C1CCN(C(=O)C2CCCN(S(=O)(=O)c3ccc(OCC)c(Cl)c3)C2)CC1 (stereo not given)	none
COCCN(C(=O)CSc1nc2ccccc2c(=O)n1CC(C)C)c1c(N)n(Cc2ccccc2)c(=O)[nH]c1=O	none
Cc1ccc(Oc2nc(-c3ccccc3)ncc2S(=O)(=O)c2ccc(C)cc2)cc1	NR3A LBD binder 11.4
CCCN1CCC(=O)N([C@H](CSc2ccccc2)Cc2ccccc2)CC1	none
CC(=O)Nc1ccc(NC(=S)NC(=O)c2cc3ccccc3o2)cc1	NR3A LBD binder 16
CSc1ncc(Cl)c(C(=O)Nc2ccc(S(=O)(=O)Nc3nccc(C)n3)cc2)n1	NR3A LBD binder 13
COc1ccc(N(CC(=O)Nc2cc(Cl)ccc2OC)S(=O)(=O)c2c(C)noc2C)cc1	Myeloid diff 2 active
CCCN(CC(=O)Nc1ccc(F)c(F)c1F)C(=O)Cn1c(=O)cnc2ccccc21	Myeloid diff 2 active
O=C(CCCN1C(=O)/C(=C\c2ccccc2)SC1=S)Nc1cccc(C(=O)O)c1	rCAG RNA binder 66
NS(=O)(=O)c1ccc(N=Nc2c(-c3ccccc3)[nH]n(-c3nc(-c4ccccc4)cs3)c2=O)cc1	Myeloid diff 2 inconclusive, NR3A LBD binder 26
COc1ccc(C2C(C#N)=C(N)Oc3c2ccc2cccnc32)cc1OC (stereo not given)	Myeloid diff 2 inconclusive
O=C(Nc1scc(-c2ccc(Br)cc2)c1C(=O)O)c1ccccc1F	none
O=C(Cc1ccccc1)Nc1ccc(C(=O)NCC2COc3ccccc3O2)cc1 (stereo not given)	NR3A LBD binder 22
COc1ccc(N2C[C@@]3(O)CC[C@@H](O)[C@@H](OC)[C@@H]3[C@@]2(C)[C@H](O)CC=C(C)C)cc1	none (no result: FAS-TE inh, Myeloid diff 2, NR3A LBD binder, MPTP inh)
COc1cccc(C2Nc3cc(Cl)c(S(N)(=O)=O)cc3S(=O)(=O)N2)c1 (stereo not given)	NR3A LBD binder 11
CCCCn1ccnc1C(=O)c1cccc(S(=O)(=O)N2CC(C)CC(C)C2)c1 (stereo not given)	NR3A LBD binder 15.7
COc1ccc(C(=O)N2CCCC(Nc3ccc(C)c(C)c3)C2)cc1F (stereo not given)	NR3A LBD binder 15.9
Cc1ccc(-c2cc(C(=O)NN=Cc3sccc3C)[nH]n2)cc1C	none (no result: FAS-TE inh, Myeloid diff 2, NR3A LBD binder, MPTP inh)
Cc1ccc(C2CC2/C(=N/O)c2ccc(F)cc2)cc1 (stereo not given)	none
O=S1(=O)N[C@H](Cc2ccccc2)COc2cc(N3CCCCC3)ccc21	none (no result: FAS-TE inh, Myeloid diff 2, NR3A LBD binder, MPTP inh)
COC(=O)[C@]12C[C@H](CC(=O)NCC3CCCCC3)C(=O)N(Cc3ccco3)C1=C[C@H](C(C)C)O[C@@H]2C1CC1	none (no result: FAS-TE inh, Myeloid diff 2, NR3A LBD binder, MPTP inh)
C=CCn1c(=O)c(C(=O)Nc2ncccc2C)c(O)c2ccccc21	none (no result: NR3A LBD binder)
Cc1cccn2c(=O)c3cc(C#N)c(=O)n(Cc4cccnc4)c3nc12	NR3A LBD binder 19
Cc1ccc(-c2cn(-c3ccc(SC(F)F)cc3)c3[n+]2CCC3)cc1	Myeloid diff 2 active
Cc1nc(NC(=O)c2csc3ccccc23)sc1C	NR3A LBD binder 28
CN(C1CCCCC1)S(=O)(=O)c1cn(C)c(=O)n(C)c1=O	none
CC(C)(C)c1ccc(CC(=O)N2CCC2(C)C(=O)O)cc1 (stereo not given)	none (no result: NR3A LBD binder)
Cc1cc2nc(-c3ccc(SCC(=O)Nc4ccc(S(=O)(=O)NC5CC5)cc4)nc3)[nH]c2cc1C	NR3A LBD binder 31.9
